{
  "source": "PubChem BioAssay (Tox21)",
  "note": "Where “and” joins values, the source holds several entries; their conditions need not be identical. Identical values can stand only once. Calls of active or inactive are those of the source. Unless noted, calls follow the shape of the full dose curve. % is scaled to controls: 0 for no effect and ±100 for the full control effect; potency is read from the fitted curve at half-maximal effect.",
  "data": [
    {"test_system": "not listed separately", "experiment": "qHTS assay to identify small molecule antagonists of the estrogen receptor alpha (ER-alpha) signaling pathway - cell viability counter screen (AID 743074);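 also: HEK293 cells carrying ER-alpha-UAS-bla reporter stimulated with 17beta-estradiol; nearly all actives have a fitted effect of over 45% in size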", "conditions": "ERalpha-bla HEK293 viability, CellTiter-Glo luminescence, 18 h; series mostly up to 69.4 µM; activity, negative = cytotoxicity: at the top concentration", "values": [
      {"compound": "Cc1cc(C(F)(C(F)(F)F)C(F)(F)F)ccc1NC(=O)c1cccc(I)c1C(=O)NC(C)(C)CS(C)(=O)=O", "activity, negative = cytotoxicity": "-15.6% (inactive)"},
      {"compound": "CCOc1cc(C(C)(C)C)ccc1C1COC(c2c(F)cccc2F)=N1", "note": "(configuration not stated)", "activity, negative = cytotoxicity": "-11.2% (inactive)"},
      {"compound": "Nc1ccccc1C(=O)Oc1ccc2ccccc2c1", "activity, negative = cytotoxicity": "22.5% (inactive)"},
      {"compound": "Nc1ccc(Cc2ccc(N)c(Cl)c2)cc1Cl", "activity, negative = cytotoxicity": "22.6% (inactive)"},
      {"compound": "C[C@]12CC[C@@H]3c4ccc(OC(=O)N(CCCl)CCCl)cc4CC[C@H]3[C@@H]1CC[C@@H]2O", "activity, negative = cytotoxicity": "13.2% (inactive)"},
      {"compound": "CC(=O)Nc1ccc2c(c1)Cc1ccccc1-2", "activity, negative = cytotoxicity": "-8.03% [at 79.1 µM] (inactive)"},
      {"compound": "BrCBr", "activity, negative = cytotoxicity": "14.5% [at 79.1 µM] (inactive)"},
      {"compound": "CN(C)C(=S)[S-].CN(C)C(=S)[S-].[Cu+2]", "Potency": "6.7 µM (active)"},
      {"compound": "N#CC(Cl)Cl", "activity, negative = cytotoxicity": "11.6% (inactive)"},
      {"compound": "CC(C)CCCCCCCOP(=O)(Oc1ccccc1)Oc1ccccc1", "activity, negative = cytotoxicity": "-7.57% [at 79.1 µM] (inactive)"},
      {"compound": "O=C(CBr)c1ccc(O)cc1", "activity, negative = cytotoxicity": "7.14% (inactive)"},
      {"compound": "[CH3][Hg][Cl]", "activity, negative = cytotoxicity": "-14.4% (inactive)"},
      {"compound": "ClC1=C(Cl)[C@]2(Cl)[C@H]3[C@H]([C@H]4C=C[C@H]3C4)[C@@]1(Cl)C2(Cl)Cl", "activity, negative = cytotoxicity": "-11.9% (inactive)"},
      {"compound": "CCCCCCCCCBr", "activity, negative = cytotoxicity": "-2.71% [at 79.1 µM] (inactive)"},
      {"compound": "S=C=Nc1cccc2ccccc12", "activity, negative = cytotoxicity": "-6.34% (inactive)"},
      {"compound": "Nc1ccccc1C(=O)OC/C=C/c1ccccc1", "activity, negative = cytotoxicity": "11.1% (inactive)"},
      {"compound": "c1ccc(Nc2ccc3ccccc3c2)cc1", "activity, negative = cytotoxicity": "-28% (inactive)"},
      {"compound": "Clc1ccc(C(c2ccccc2Cl)C(Cl)(Cl)Cl)cc1", "note": "(configuration not stated)", "activity, negative = cytotoxicity": "-16.1% (inactive)"},
      {"compound": "Cc1c(Cl)c(=O)oc2cc(OP(=O)(OCCCl)OCCCl)ccc12", "activity, negative = cytotoxicity": "19.7% (inactive)"},
      {"compound": "FC(F)(F)c1cccc(C2=CCN(CCc3ccc4ccccc4c3)CC2)c1", "activity, negative = cytotoxicity": "-14% (inactive)"},
      {"compound": "c1ccc(OCC2CO2)cc1", "note": "(configuration not stated)", "activity, negative = cytotoxicity": "-5.6% [at 79.1 µM] (inactive)"},
      {"compound": "CC(C)N1C(=O)N(c2ccccc2)CSC1=NC(C)(C)C", "activity, negative = cytotoxicity": "-11% (inactive)"},
      {"compound": "CCC(C)(C)C(=O)OC1=C(c2ccc(Cl)cc2Cl)C(=O)OC12CCCCC2", "activity, negative = cytotoxicity": "9.4% (inactive)"},
      {"compound": "CN(C)C1CSSSC1", "activity, negative = cytotoxicity": "-22.7% (inactive)"},
      {"compound": "C1CCC2CCCCC2C1", "note": "(configuration not stated)", "activity, negative = cytotoxicity": "8.3% [at 79.1 µM] (inactive)"},
      {"compound": "Fc1cccc(Cl)c1CCl", "activity, negative = cytotoxicity": "6.3% (inactive)"},
      {"compound": "COP(=O)(OC)SCn1c(=O)oc2cc(Cl)cnc21", "activity, negative = cytotoxicity": "21.8% (inactive)"}
    ]},
    {"target": "Estrogen receptor (Homo sapiens) (UniProt P03372)", "sequence (P03372 whole entry, looked up)": "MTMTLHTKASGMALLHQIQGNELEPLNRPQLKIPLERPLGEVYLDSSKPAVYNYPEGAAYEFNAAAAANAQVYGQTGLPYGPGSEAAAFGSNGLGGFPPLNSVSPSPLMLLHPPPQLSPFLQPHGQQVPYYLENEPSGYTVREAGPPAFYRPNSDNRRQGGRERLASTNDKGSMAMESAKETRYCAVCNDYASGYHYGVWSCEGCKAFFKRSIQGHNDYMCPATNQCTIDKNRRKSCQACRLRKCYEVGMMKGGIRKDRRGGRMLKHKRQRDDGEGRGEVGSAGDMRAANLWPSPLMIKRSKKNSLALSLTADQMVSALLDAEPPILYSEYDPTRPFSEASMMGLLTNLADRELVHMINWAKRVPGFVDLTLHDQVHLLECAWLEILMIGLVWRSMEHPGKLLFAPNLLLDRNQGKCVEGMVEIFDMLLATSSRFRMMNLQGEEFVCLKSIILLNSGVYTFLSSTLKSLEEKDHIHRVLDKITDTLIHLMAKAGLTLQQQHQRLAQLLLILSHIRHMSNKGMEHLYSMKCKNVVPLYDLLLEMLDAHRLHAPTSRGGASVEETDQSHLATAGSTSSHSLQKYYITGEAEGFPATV", "experiment": "qHTS assay to identify small molecule agonists of the estrogen receptor alpha (ER-alpha) signaling pathway (AID 743075);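 also: HEK293 GripTite cells with ER-alpha and UAS-driven beta-lactamase reporter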", "conditions": "HEK293 ER-alpha-UAS-bla, beta-lactamase FRET ratio, 18 h; series mostly up to 70.1 µM; activation: at the top concentration", "values": [
      {"compound": "Cc1cc(C(F)(C(F)(F)F)C(F)(F)F)ccc1NC(=O)c1cccc(I)c1C(=O)NC(C)(C)CS(C)(=O)=O", "activation": "-1.23% (inactive)"},
      {"compound": "CCOc1cc(C(C)(C)C)ccc1C1COC(c2c(F)cccc2F)=N1", "note": "(configuration not stated)", "activation": "2.45% (inactive)"},
      {"compound": "Nc1ccccc1C(=O)Oc1ccc2ccccc2c1", "activation": "4.37% (inactive)"},
      {"compound": "Nc1ccc(Cc2ccc(N)c(Cl)c2)cc1Cl", "activation": "6.77% (inactive)"},
      {"compound": "Oc1cc(Cl)c(Cl)c(Cl)c1", "Potency": "41.4 µM [activator] (active)"},
      {"compound": "CC(=O)Nc1ccc2c(c1)Cc1ccccc1-2", "activation": "-0.403% [at 79.1 µM] (inactive)"},
      {"compound": "BrCBr", "activation": "-1.46% [at 79.1 µM] (inactive)"},
      {"compound": "O=C(O)COc1nc(Cl)c(Cl)cc1Cl", "activation": "12% [at 79.1 µM] (inactive)"},
      {"compound": "CC(C)CCCCCCCOP(=O)(Oc1ccccc1)Oc1ccccc1", "activation": "-0.431% [at 79.1 µM] (inactive)"},
      {"compound": "Oc1c(Cl)c(Cl)cc(Cl)c1Cl", "activation": "6.15% [at 79.1 µM] (inactive)"},
      {"compound": "ClC1=C(Cl)[C@]2(Cl)[C@H]3[C@H]([C@H]4C=C[C@H]3C4)[C@@]1(Cl)C2(Cl)Cl", "activation": "3.16% (inactive)"},
      {"compound": "CCCCCCCCCBr", "activation": "-3.63% [at 79.1 µM] (inactive)"},
      {"compound": "Cc1ccc(OP(=O)(Oc2ccccc2)Oc2ccccc2)cc1", "activation": "7.01% [at 79.1 µM] (inactive)"},
      {"compound": "S=C=Nc1cccc2ccccc12", "activation": "2.54% (inactive)"},
      {"compound": "Nc1ccccc1C(=O)OC/C=C/c1ccccc1", "activation": "0.75% (inactive)"},
      {"compound": "c1ccc(Nc2ccc3ccccc3c2)cc1", "Potency": "inactive"},
      {"compound": "Cc1c(Cl)c(=O)oc2cc(OP(=O)(OCCCl)OCCCl)ccc12", "activation": "1.83% (inactive)"},
      {"compound": "CCOC(=O)OC1=C(c2cc(C)ccc2C)C(=O)NC12CCC(OC)CC2", "note": "(configuration not stated)", "activation": "3.17% (inactive)"},
      {"compound": "Nc1ccc(Sc2ccc(N)cc2)cc1", "Potency": "0.219 µM [inconclusive] (active)"},
      {"compound": "CC(C)N1C(=O)N(c2ccccc2)CSC1=NC(C)(C)C", "activation": "-0.143% (inactive)"},
      {"compound": "CCC(C)(C)C(=O)OC1=C(c2ccc(Cl)cc2Cl)C(=O)OC12CCCCC2", "activation": "2.63% (inactive)"},
      {"compound": "CN(C)C1CSSSC1", "activation": "-2.51% (inactive)"},
      {"compound": "COP(=S)(OC)Oc1cc(Cl)c(Br)cc1Cl", "Potency": "54.9 µM [inconclusive] (active)"},
      {"compound": "O=C(CCCN1CCC2(CC1)C(=O)NCN2c1ccccc1)c1ccc(F)cc1", "activation": "-2.69% (inactive)"},
      {"compound": "C1CCC2CCCCC2C1", "note": "(configuration not stated)", "activation": "1.45% [at 79.1 µM] (inactive)"},
      {"compound": "Fc1cccc(Cl)c1CCl", "activation": "-1.62% (inactive)"},
      {"compound": "COP(=O)(OC)SCn1c(=O)oc2cc(Cl)cnc21", "activation": "-2.68% (inactive)"}
    ]},
    {"target": "Estrogen receptor (Homo sapiens) (UniProt P03372)", "experiment": "qHTS assay to identify small molecule agonists of the estrogen receptor alpha (ER-alpha) signaling pathway using the BG1 cell line (AID 743079; active = well fitted activation curve with a large enough effect in the repeat runs; inconclusive = weak or mixed curves, or effect the other way; inactive = no such curve, though single readings can be large or run the other way; also: nearly all actives have a fitted effect of over 20% in size)", "conditions": "BG1Luc4E2 cells, ERE-luciferase agonist, 22 h; series mostly up to 70.3 µM; activation: at the top concentration", "values": [
      {"compound": "Nc1ccccc1C(=O)Oc1ccc2ccccc2c1", "Potency": "4.33 µM (active)"},
      {"compound": "O=[N+]([O-])c1c2ccccc2cc2ccccc12", "Potency": "42.9 µM (active)"},
      {"compound": "CC(=O)Nc1ccc2c(c1)Cc1ccccc1-2", "Potency": "11 µM (active)"},
      {"compound": "BrCBr", "activation": "2.32% [at 95 µM] (inactive)"},
      {"compound": "O=C(O)COc1nc(Cl)c(Cl)cc1Cl", "activation": "7.6% [at 95 µM] (inactive)"},
      {"compound": "CC(C)CCCCCCCOP(=O)(Oc1ccccc1)Oc1ccccc1", "activation": "14.5% [at 95 µM] (inactive)"},
      {"compound": "[CH3][Hg][Cl]", "activation": "-5.46% (inactive)"},
      {"compound": "ClC1=C(Cl)[C@]2(Cl)[C@H]3[C@H]([C@H]4C=C[C@H]3C4)[C@@]1(Cl)C2(Cl)Cl", "Potency": "27.3 µM (active)"},
      {"compound": "CCCCCCCCCBr", "activation": "2.56% [at 95 µM] (inactive)"},
      {"compound": "Cc1ccc(OP(=O)(Oc2ccccc2)Oc2ccccc2)cc1", "Potency": "3.91 µM (active)"},
      {"compound": "c1ccc(Nc2ccc3ccccc3c2)cc1", "Potency": "19.2 µM (active) and 9.69 µM (active)"},
      {"compound": "Cc1c(Cl)c(=O)oc2cc(OP(=O)(OCCCl)OCCCl)ccc12", "activation": "2.28% (inactive)"},
      {"compound": "CCC(C)(C)C(=O)OC1=C(c2ccc(Cl)cc2Cl)C(=O)OC12CCCCC2", "Potency": "54.5 µM (active)"},
      {"compound": "CN(C)C1CSSSC1", "activation": "7.44% (inactive)"},
      {"compound": "COP(=S)(OC)Oc1cc(Cl)c(Br)cc1Cl", "activation": "-21.1% (inactive)"},
      {"compound": "C1CCC2CCCCC2C1", "note": "(configuration not stated)", "activation": "6.15% [at 95 µM] (inactive)"},
      {"compound": "Fc1cccc(Cl)c1CCl", "activation": "12.6% (inactive)"},
      {"compound": "COP(=O)(OC)SCn1c(=O)oc2cc(Cl)cnc21", "activation": "0.126% (inactive)"}
    ]}
  ]
}
